# Only some compounds are listed: those with a hit (about 5.3% of all), similar ones and a draw of the others.
# Vaccinia mCherry: qHTS for Stage-Specific Inhibitors of Vaccinia Orthopoxvirus: mCherry Reporter Primary qHTS. Potency, µM (highest dose often 36.5 µM), without a hit: at the top dose activity change, negative = inhibition, most hits filed as inhibitors. AID 720579, 2013. Vaccinia virus mCherry reporter infection, fluorescence. actives 0.63% (n = 310,000); calls by dose curve; tested in A549 cells; also: nearly all actives have a fitted effect of over 35% in size
# Vaccinia Venus: qHTS for Stage-Specific Inhibitors of Vaccinia Orthopoxvirus: Venus Reporter Primary qHTS. Vaccinia virus Venus reporter expression, fluorescence. actives 0.46% (n = 330,000). Potency, µM (series often up to 36.5 µM), without a hit: at the highest dose activity change, negative = inhibition, usual class: inhibitors; calls by dose curve; tested in A549 cells; also: nearly all actives have a fitted effect of over 30% in size
# Marburg entry inh: qHTS for inhibitors of binding or entry into cells for Marburg Virus; Marburg virus pseudotyped entry inhibition, cell reporter; Potency, µM (doses to about 37.8 µM), without a hit: at the top dose activity change, negative = inhibition, hits mostly inhibitors; actives 1.8% (n = 300,000); calls by dose curve; tested in HEK293 cells
# FMDV inh: High Throughput Screening for Foot and Mouth Disease Virus Antivirals | FMDV antiviral cell-based qHTS | Potency, µM (titrated, usually from 57.9 µM), for the others: at the highest dose activity change, negative = inhibition, most hits filed as inhibitors | actives 1.2% (n = 410,000) | AID 1159524, 2015; calls by dose curve; tested in HEK293T cells; also: read-out not given here; nearly all actives have a fitted effect of over 45% in size
# HCV inh: qHTS Assay for Inhibitors of Hepatitis C Virus (HCV) | Huh7.5.1 HCVcc-Cre infection, luciferase reporter, 44 h | Potency, µM (top dose mostly 41.8 µM), inactives show top-dose activity change, negative = inhibition, hits mostly inhibitors | actives 3.4% (n = 340,000) | AID 651820, 2012; active = well fitted inhibition curve with a large enough effect; inconclusive = small, poorly fitted or top-dose-only effect, or another doubt; inactive = no such curve, though single readings can be large or run the other way
#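 Antiviral activity was scored by luciferase reporter output from cells infected with HCVcc-Cre (~0.5 moi) in presence of compound, 44 h infection period, cells seeded 1,000/well 4 h prior.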
# Lassa entry inh: qHTS for Inhibitors of binding or entry into cells for Lassa Virus. actives 1.2% (n = 300,000). Potency, µM (top dose mostly 37.9 µM), for inactives: top-dose activity change, negative = inhibition, most hits filed as inhibitors. AID 540256, 2011. Lassa virus pseudotype entry inhibition, cell reporter; calls by dose curve; tested in HEK293 cells; also: nearly all actives have a fitted effect of over 50% in size
# * hit, by the source's call; i = inactive; ? = inconclusive; . = no result given; [ ] = dose if it differs, or a comment. % is scaled to controls: 0 for no effect and ±100 for the full control effect; potency is read from the fitted curve at half-maximal effect.
SMILES,Vaccinia mCherry,Vaccinia Venus,Marburg entry inh,FMDV inh,HCV inh,Lassa entry inh
COc1ccc(COCC(O)CN2CCC(CN3C(=O)c4cccc5cccc(c45)C3=O)CC2)cc1OC (stereo not given),-27.6%,?,9.2µM*,?,?,?
O=C(Oc1ccccc1)N1CCC2(CC1)CCN(c1ccncc1)CC2,.,.,.,-7.9%,.,.
CCc1noc(C)c1C(=O)Nc1nc(-c2ccc(Cl)cc2Cl)cs1,?,-28.8%,?,?,10µM*,-9.7%
COc1cccc(NC(=O)CN(C)C(=O)c2cccc(S(=O)(=O)N3CCN(c4ccccc4)CC3)c2)c1,.,.,.,0.0%,?,.
CCOC(=O)N1CCN(C(=O)Cc2c(C(=O)O)n(C)c3ccccc23)CC1,-14.4%,0.9%,7.6%[46.1 µM],-8.2%,3.55µM*,-2.1%
CN(Cc1ccccc1)C(=O)c1ccc(NC(=O)Cc2cccc(NC(=O)C3CCN(C(=O)C4CCCC4)CC3)c2)cc1,i,-28.2%,4.4%,20.3%,-9.5%,.
Cc1ccc(OCc2ccc(C(=O)Nc3c(C)nn(Cc4c(F)c(F)c(F)c(F)c4F)c3C)o2)c([N+](=O)[O-])c1,.,.,16.4µM*,?,15.8µM*,?
Cc1cc(C2=NNC(=NC3CC3)SC2)c(C)n1-c1ccccc1F,.,.,0.13µM*,0.01µM*,11.2µM*,0.13µM*
COc1ccc(OC)c(-c2cc(C(=O)Nc3c(C)nn(Cc4ccccc4C)c3C)no2)c1,.,.,?,?,3.16µM*,?
CCC(C)C(=O)Nc1nc(-c2ccc3c(c2)NC(=O)CO3)cs1 (stereo not given),.,.,?,-18.6%,?,-2.4%
CC(C)C(=O)N1CCN(c2ccc(NC(=O)c3cccs3)cc2Cl)CC1,.,.,.,?,10µM*,.
O=C(c1ccc2c(c1)N(Cc1c(F)cccc1Cl)C(=O)c1ccccc1S2)N1CCOCC1,-7.2%,-5.2%,-13.9%[46.1 µM],11.4%,.,-1.1%[46.1 µM]
Cc1noc(C)c1CCC(=O)N1CCOc2ccc(CN3CCN(c4ccccn4)CC3)cc2C1,?,-24.4%,.,?,.,.
CCS(=O)(=O)c1oc(-c2ccc(F)cc2)nc1S(=O)(=O)c1ccc(Br)cc1,-22.1%,?,?,14.1µM*,.,?
Cn1c(=O)c2c(nc(N3CCN(c4ccccn4)CC3)n2Cc2ccccc2Cl)n(C)c1=O,.,.,?,6.6%,?,20.6µM*
Cc1noc(/C=C/c2ccco2)c1S(=O)(=O)N1CCC(C(=O)N2CCc3ccccc3C2)CC1,.,.,-29.4%,-21.9%,11.2µM*,?
O=C(NCCc1nc2ccccc2n1CCCOc1ccccc1)C1CCCCC1,12.3%,-22.5%,.,.,.,.
CC(=O)OC1CC[C@]2(C)C(CCC3C2CC[C@]2(C)C(C4=CC(=O)OC4)C(OC(C)=O)CC32O)C1 (stereo not given in full),1µM*,1.12µM*,.,?,.,.
COc1ccc(N2CC(NC(=O)c3ccc4c(c3)OCO4)CC2=O)cc1OC (stereo not given),8.9%,-2.4%,.,11.9%,.,-11.2%[46.1 µM]
O=C(Nc1ccc(NC(=O)c2cccs2)c(Cl)c1)c1cccs1,0.9%,-17.2%,2.0%[46.1 µM],27.8%,11.2µM*,24.1%
COc1ccc(CCNc2nc(-c3ccc(NC(C)=O)cc3)cs2)cc1OC,-6.0%,-18.2%,?,25.1µM*,?,?
CCN(CC)c1ccc(/C=C2\C=Cc3ccccc32)cc1,-4.4%,-4.4%,.,.,.,.
Cc1ccc(NC(=O)COc2ccc(-c3nn(C)c(=O)c4ccccc34)cc2)cc1,?,?,-19.4%[46.1 µM],?,.,-6.4%[46.1 µM]
CCCCN=C1NN=C(c2ccc(C)c(C)c2)CS1,-11.7%,-8.5%,?,37.9%,?,-25.7%
CC12CC[C@H]3[C@@H](CCC4(O)C[C@H](O)CCC34/C=N/NC(=O)Cc3ccccc3)C1(O)CCC2C1=CC(=O)OC1 (stereo not given in full),?,?,?,11.1%,8.0%,?
SMILES,Vaccinia mCherry,Vaccinia Venus,Marburg entry inh,FMDV inh,HCV inh,Lassa entry inh
Cc1cccc(CN2CCN(C(=O)CCl)CC2)c1,i,-9.0%,?,35.5µM*,?,?
O=C(CSc1ccccc1)Nc1ccccc1C(=O)O,.,.,18.3µM*,0.0%,9.0%,?
COc1ccc(N(C(=O)COc2ccccc2OC)S(=O)(=O)c2ccc(Cl)cc2)cc1,-15.9%,-14.6%,.,9.1%,.,?
CN(c1ccccc1)S(=O)(=O)c1cccc(NC(=O)c2cc(=O)c3ccccc3o2)c1,-11.9%,-3.6%,12.6µM*,31.6µM*,11.2µM*,?
CC(=O)c1c(C)[nH]c(C(=O)OCC(=O)Nc2ccc3[nH]c(=O)[nH]c3c2)c1C,i,-10.6%,2.1%[46.1 µM],15.2%,10.6%,16.7%
COc1ccccc1C(NC(C)=O)c1cc(Cl)c2cccnc2c1O (stereo not given),?,?,3.16µM*,20.6%,?,?
N#Cc1cccc(-c2ccc3ncnc(NCCN4CCOCC4)c3c2)c1,.,.,.,-2.1%,.,.
O=C(Nc1cccnc1)C12CC3CC(CC(C3)C1)C2,1.0%,1.9%,-18.6%,-18.3%,21.3%,5.2%
CCN(c1ccccc1)S(=O)(=O)c1ccc(Cl)c(NC(=O)CNCc2ccccc2OC)c1,i,-16.1%,?,?,11.2µM*,?
Cc1cc(C(=O)COC(=O)c2ccc(O)cc2O)c(C)n1-c1ccc(OC(F)F)cc1,-8.4%,-21.9%,7.94µM*,?,10µM*,?
CCOc1ccc(NC(=O)OCCN2CCN(CCc3ccccc3)C(C)C2)cc1 (stereo not given),?,-21.1%,?,?,11.2µM*,?
CC(C)=CCCC(C)=CCN1C(=O)[C@@]2(C[C@@H](C)C[C@@H](C)O2)c2ccccc21,.,.,-6.8%[14.2 µM],.,.,.
CN(Cc1cnc2nc(N)nc(N)c2n1)c1ccc(C(=O)NC(CCC(=O)O)C(=O)O)cc1 (stereo not given),11.2µM*,?,?,-24.1%,?,?
Cc1cccc(N2CCN(c3cc(C)nc4c(-c5ccc(Cl)cc5)c(C)nn34)CC2C)c1 (stereo not given),3.6%,-2.2%,.,-2.9%,.,-0.5%[46.1 µM]
COc1cc2[nH]c(=O)n(CCCC(=O)NCCc3ccccc3)c(=O)c2cc1OC,-26.0%,-20.9%,?,-7.3%,?,1.41µM*
Cc1ccc(NC(=O)N(Cc2cccs2)Cc2cc3cc4c(cc3[nH]c2=O)OCO4)cc1,.,.,-25.1%,.,-1.8%,-4.1%
C[C@]12CCC3C(CC[C@H]4C[C@@H](O)CC[C@]34C)[C@H]1C=CC2=O (stereo not given in full),?,?,?,20µM*,-10.6%,?
COc1ccc2c(c1)oc(=O)c1ccccc12,28.7%,19.8%,.,26.9%,?,.
COc1cccc(NC(=O)c2oc3ccccc3c2NC(=O)C(C)(C)C)c1,-22.1%,-14.6%,?,-20.7%,8.91µM*,?
O=C1c2ccccc2C(=O)C12OC2c1ccc(Cl)cc1Cl (stereo not given),-14.5%,0.0%,?,28.2µM*,-3.7%,11.6%

# Compound activity (PubChem)
